Growth data for eleven molecules are collected here from PubChem BioAssay (NCI).

Several values for one entry are separate records, joined by “and”; a condition that tells them apart may be missing. Equal values may be shown once. About 83,000 compounds went through this panel and 20% of them were active in at least one assay; those are over-represented in the sample as a whole.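 Assay: single dose, 48 h. Readout: percent growth (0 = no net growth; negative = cell death). Active: <10.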 Activity calls are given as the source filed them.

Assay in all cases: NCI-60 one-dose screen, 48 h (100 = growth as untreated, 0 = no growth, -100 = all killed)
Holding throughout (details): 10 µM unless noted

The subject of test [1] is MOLT-4 leukemia.
The test system of test [2] is SR leukemia.
For test [3], the system named is RPMI-8226 leukemia.
The test system of test [4] is OVCAR-8 ovarian.
For test [5], the system named is OVCAR-5 ovarian.
Test [6] relates to OVCAR-4 ovarian.
Test [7] relates to SK-OV-3 ovarian.
The subject of test [8] is IGROV1 ovarian.
Test [9] deals with OVCAR-3 ovarian.
Test [10] relates to HS 578T breast.
Test [11] has as its system NCI/ADR-RES ovarian.
Test [12] has as its system T-47D breast.
Test [13] concerns BT-549 breast.
In test [14] the test system is MDA-MB-435 melanoma.
Test [15] deals with SW-620 colon.
Test [16] has as its system MCF7 breast.
Test [17] deals with HCT-116 colon.
Test [18] relates to HCC-2998 colon.
In test [19] the test system is KM12 colon.

For the molecule `O=P1(N(CCCl)CCCl)NCCCO1` (stereo not drawn), the growth is 96.8% (inactive) in test [1]; 99% (inactive) in test [2]; 103% (inactive) in [3]; 102% (inactive) in test [4]; 108% (inactive) in test [5]; 111% (inactive) in test [6]. For the same molecule, the growth in test [7] is 111% (inactive); in test [8], 114% (inactive); in test [9], 121% (inactive); in [10] it was 115% (inactive); in [11], 108% (inactive); in test [12], 113% (inactive). Besides, the growth is 106% (inactive) in test [13]; 107% (inactive) in test [14]; 102% (inactive) in [15]; 96.8% (inactive) in test [16]; 104% (inactive) in [17]; 100% (inactive) in test [18]. The growth in test [19] is 111% (inactive).

In the case of `CC(=O)OC1CC2(O)C(CCC3(C)C(c4ccc(=O)oc4)CCC32O)C2(C)CCC(OC3OC(CO)C(O)C(O)C3O)C=C12` (stereo not drawn), the growth in [1] is -19.6% (active); in [2], -15.3% (active); in test [3], -23.3% (active); in test [4], -55.6% (active); in test [5], -73.5% (active); in test [6] it was -64.4% (active). Further, the growth in test [7] is -13.9% (active); in test [8], -26.5% (active); in test [9] it was -100% (active); in test [10] it was -11.3% (active); in test [11], -61.6% (active); in test [12], -9.39% (active). Further, the growth in [13] was -85.4% (active); in [14], -90.2% (active); in test [15] it was -67.4% (active); in [16], -23.4% (active); in [17], -94.3% (active); in test [18], -63.3% (active). Besides, in test [19], the growth was -97.8% (active).

On to `Nc1ccc(P(=O)(O)O)cc1`, for which the growth was 110% (inactive) and 112% (inactive) in [1]; 108% (inactive) and 115% (inactive) in test [2]; 97.8% (inactive) and 104% (inactive) in test [3]; 101% (inactive) and 98.4% (inactive) in test [4]; 97.6% (inactive) and 99.8% (inactive) in test [5]; 90.7% (inactive) in [6]. Further, the growth in [7] is 104% (inactive) and 108% (inactive); in test [8] it was 97.9% (inactive) and 111% (inactive); in [9] it was 107% (inactive) and 110% (inactive); in test [11], 93.1% (inactive) and 102% (inactive); in test [12], 101% (inactive); in test [13], 115% (inactive) and 98.3% (inactive). In addition, the growth in test [14] is 107% (inactive) and 105% (inactive); in [15], 103% (inactive) and 106% (inactive); in test [16], 103% (inactive) and 89.1% (inactive); in [17] it was 112% (inactive) and 103% (inactive); in test [18], 100% (inactive) and 96% (inactive); in test [19], 109% (inactive) and 99.6% (inactive).

Turning to `CC1=C([Te]c2ccccc2)C(=O)c2ccccc2C1=O`, the growth in test [1] was 31.4% (inactive); in test [2] it was 21.4% (inactive); in [3], -32.9% (active); in [4], -15.9% (active); in test [5], -72.3% (active); in test [6], -72.4% (active). Besides, the growth in test [7] is -37.8% (active); in test [8], -21.5% (active); in test [9], -77.5% (active); in test [11] it was -23.1% (active); in test [12] it was -51.9% (active); in test [13] it was -30.7% (active). The growth in test [14] was -3.36% (active); in test [15], -88.2% (active); in test [16], -77.3% (active); in [17], -40.5% (active); in test [18], -66.4% (active); in test [19], -60.7% (active).

Regarding `NC(N)=NC(N)=Nc1ccc(Cl)cc1`, the growth in [1] is 93.3% (inactive); in [2], 94.9% (inactive); in [3], 94.2% (inactive); in test [4], 121% (inactive); in test [5], 92.1% (inactive); in test [6] it was 96.3% (inactive). Besides, the growth in test [7] is 110% (inactive); in [8], 116% (inactive); in [9] it was 105% (inactive); in test [11], 113% (inactive); in [12] it was 109% (inactive); in test [13], 104% (inactive). Further, the growth in test [14] was 101% (inactive); in test [15] it was 102% (inactive); in test [16], 103% (inactive); in [17] it was 109% (inactive); in [18], 107% (inactive); in test [19], 112% (inactive).

As to `Nc1ccc2c(c1)Cc1cc(N)ccc1-2`, the growth was 104% (inactive) in test [1]; 95% (inactive) in test [2]; 68.6% (inactive) in test [3]; 99.7% (inactive) in test [4]; 107% (inactive) in [5]; 95.5% (inactive) in [6]. The growth was 82.3% (inactive) in [7]; 83.2% (inactive) in [8]; 87.6% (inactive) in test [9]; 84.4% (inactive) in [10]; 96.2% (inactive) in test [11]; 67.3% (inactive) in test [12]. The growth in test [14] was 91.8% (inactive); in [15], 98.9% (inactive); in [16], 59.9% (inactive); in test [17] it was 97.9% (inactive); in [18], 96.2% (inactive); in test [19], 82.6% (inactive).

For the molecule `CCCCOC(N)=O`, the growth in test [1] was 96.8% (inactive); in [2], 96.1% (inactive); in [3], 114% (inactive); in test [4], 98% (inactive); in test [5], 110% (inactive); in [6], 106% (inactive). The growth in [7] was 100% (inactive); in test [8], 113% (inactive); in test [9], 109% (inactive); in [10], 110% (inactive); in test [11] it was 106% (inactive); in [12] it was 102% (inactive). Also, the growth is 110% (inactive) in [14]; 113% (inactive) in test [15]; 114% (inactive) in [16]; 98.4% (inactive) in [17]; 106% (inactive) in test [19].

As for `CSc1cc(/C=C(\C)[C@@H]2C[C@@H]3O[C@]3(C)CCC[C@H](C)[C@H](O)[C@@H](C)C(=O)C(C)(C)[C@@H](O)CC(=O)O2)n(CCNC(=O)OC(C)(C)C)n1`, the growth is 42.7% (inactive) in test [1]; 37.7% (inactive) in [2]; 29.7% (inactive) in test [3]; 55.5% (inactive) in test [4]; 59.8% (inactive) in [5]; 82.4% (inactive) in test [6]. The growth was 79.9% (inactive) in test [7]; 54.4% (inactive) in [8]; 28.8% (inactive) in test [9]; 40.4% (inactive) in test [11]; 66.2% (inactive) in test [12]; 71.4% (inactive) in test [13]. In addition, the growth was -19.8% (active) in test [14]; 31.3% (inactive) in test [15]; 33.3% (inactive) in [16]; 26.7% (inactive) in [17]; 54.7% (inactive) in test [18]; 23.1% (inactive) in [19].

Take `O=[N+]([O-])c1ccc(P(=O)(O)O)cc1`: the growth in test [1] was 102% (inactive); in test [2], 94.8% (inactive); in [3], 108% (inactive); in test [4], 103% (inactive); in [5], 101% (inactive); in test [6] it was 96.2% (inactive). The growth in test [7] is 99.8% (inactive); in test [8], 102% (inactive); in [9] it was 113% (inactive); in [10], 108% (inactive); in [11] it was 103% (inactive); in [13], 89.9% (inactive). The growth is 101% (inactive) in [14]; 105% (inactive) in test [15]; 91.2% (inactive) in test [16]; 96.6% (inactive) in [17]; 102% (inactive) in test [18]; 115% (inactive) in test [19].

With `O=C1CCCCC1CN1CCCCC1` (stereo not drawn), the growth in test [1] was 116% (inactive); in test [2], 123% (inactive); in [3] it was 108% (inactive); in test [4], 110% (inactive); in test [5], 97.1% (inactive); in [6] it was 119% (inactive). For the same molecule, the growth is 97.9% (inactive) in test [7]; 93.9% (inactive) in test [8]; 100% (inactive) in test [9]; 101% (inactive) in test [11]; 83.2% (inactive) in test [12]; 117% (inactive) in test [13]. For the same molecule, the growth in test [14] was 109% (inactive); in test [15], 101% (inactive); in [16], 90.9% (inactive); in test [17] it was 101% (inactive); in test [18], 97.8% (inactive).

Take `CC[C@H](C)[C@H](NC(=O)[C@H]1CCCCN1C)C(=O)N(C)[C@H](C[C@@H](OC(C)=O)c1nc(C(=O)NC23C4C5C2C2C3C4C52C(=O)OC)cs1)C(C)C` (stereo partly drawn): the growth in test [1] is 8.38% (active); in [2] it was 2.77% (active); in test [3] it was 29.2% (inactive); in [4] it was 16.5% (inactive); in test [5] it was 55.7% (inactive); in [6] it was 50.3% (inactive). Besides, the growth in test [7] is 34.4% (inactive); in test [8] it was 21.9% (inactive); in test [9] it was -7.47% (active); in test [11] it was 10.9% (inactive); in test [12], 73.3% (inactive); in test [13] it was -36% (active). For the same molecule, the growth in test [14] is -0.902% (active); in test [15], 41.9% (inactive); in test [16] it was 13.7% (inactive); in [17], 7.22% (active); in test [18] it was 9.29% (active); in [19] it was -3.83% (active).
